Data taken from PubChem BioAssay AID485346 (Sanford-Burnham Center for Chemical Genomics, 2010).
Out of some 330,000 compounds screened, about 10,000 (3%) were called active.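 How the source made its calls: active means inhibition of at least 50% at 8 µM in the primary screen; inactive means the rest.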 Shown is part of a subset that was picked to be rich in actives.

The molecules below were run against Protein Mdm4 (Homo sapiens) + E3 ubiquitin-protein ligase Mdm2 (Homo sapiens) (UniProt O15151+Q00987) (assay: inhibitors of human Mdm2-MdmX association, primary screen, cell-based, luminescence, split luciferase, SaOS-2, uHTS (AID 485346)). Settings: SaOS-2 split-luciferase Mdm2/MdmX complementation, at 8 µM, hits give high values.
Protein Mdm4 (Homo sapiens) + E3 ubiquitin-protein ligase Mdm2 (Homo sapiens), sequence (O15151 whole entry, looked up): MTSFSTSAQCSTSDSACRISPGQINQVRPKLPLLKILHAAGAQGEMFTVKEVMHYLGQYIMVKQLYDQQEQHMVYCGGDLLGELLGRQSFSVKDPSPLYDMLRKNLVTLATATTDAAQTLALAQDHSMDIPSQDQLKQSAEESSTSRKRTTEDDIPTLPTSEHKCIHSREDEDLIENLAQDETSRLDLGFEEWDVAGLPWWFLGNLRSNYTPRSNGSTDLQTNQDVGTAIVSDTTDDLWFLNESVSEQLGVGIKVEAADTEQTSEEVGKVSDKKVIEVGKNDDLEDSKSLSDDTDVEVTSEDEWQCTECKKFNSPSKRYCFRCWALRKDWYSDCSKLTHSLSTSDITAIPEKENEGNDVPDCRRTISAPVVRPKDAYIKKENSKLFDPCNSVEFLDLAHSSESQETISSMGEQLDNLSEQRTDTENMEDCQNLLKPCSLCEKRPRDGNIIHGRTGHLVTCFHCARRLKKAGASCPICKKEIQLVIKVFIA
Protein Mdm4 (Homo sapiens) + E3 ubiquitin-protein ligase Mdm2 (Homo sapiens), sequence (Q00987 whole entry, looked up): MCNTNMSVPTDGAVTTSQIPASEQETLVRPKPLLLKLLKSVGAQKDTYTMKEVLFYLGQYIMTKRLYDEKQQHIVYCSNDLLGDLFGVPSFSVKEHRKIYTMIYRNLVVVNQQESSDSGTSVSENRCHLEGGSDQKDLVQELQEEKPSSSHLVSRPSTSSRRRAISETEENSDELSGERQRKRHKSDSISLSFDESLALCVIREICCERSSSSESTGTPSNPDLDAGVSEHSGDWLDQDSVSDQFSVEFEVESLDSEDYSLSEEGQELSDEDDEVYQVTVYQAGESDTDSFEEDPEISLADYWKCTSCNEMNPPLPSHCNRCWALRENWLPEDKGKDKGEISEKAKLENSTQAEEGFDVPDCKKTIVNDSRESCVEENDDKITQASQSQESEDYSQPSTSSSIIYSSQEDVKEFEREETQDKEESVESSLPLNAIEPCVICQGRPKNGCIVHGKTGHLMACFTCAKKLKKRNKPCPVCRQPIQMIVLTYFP

inhibition, inactive:
O=C(NCc1ccc2c(c1)OCO2)c1c(O)nc2sccn2c1=O 16.7%
COc1ccc(C(=O)Nc2ncc3c(n2)-c2ccccc2CC3)cc1 22.2%
CC(Sc1ccccc1F)C(=O)Nc1cccc(S(=O)(=O)N2CCOCC2)c1 (stereo not given) 8.39%
CCCc1cc(=O)[nH]c(SCC(=O)Nc2ccc(C(=O)Nc3ccccc3OC)cc2)n1 21.4%
COc1cccc(CNC(=O)CN2C(=O)NC(Cc3ccccc3)(c3ccccc3)C2=O)c1 (stereo not given) -11%
O=C(c1ccncc1)N1CCN(S(=O)(=O)c2cccc([N+](=O)[O-])c2)CC1 -3.71%
S=c1[nH]nc(-c2ccc(Cl)cc2)n1CC1CCCO1 (stereo not given) -1.54%
Cn1cc([N+](=O)[O-])c(C(=O)Nc2ccc3c(c2)OCCO3)n1 15.1%
CC(OC(=O)c1cc2ccccc2o1)C(=O)Nc1ccc(N2CCOCC2)cc1 (stereo not given) 11.3%
CC(=O)c1c(OCC(=O)N(C)C2CCCCC2)ccc2c(C)cc(=O)oc12 4.3%
C=CCO/N=C(\C)c1c(O)c(C)c(-c2ccccc2)n(-c2ccccc2)c1=O 9.07%
O=C(CNC(=O)Cc1ccccc1)N=Nc1c(O)[nH]c2ccc(Br)cc12 37.6%
O=C(CN1CCN(S(=O)(=O)c2ccc3ccccc3c2)CC1)NC(=O)NC1CCCCC1 40.4%
C#CCOCCOCCOCCNc1nc(N2CCN(C(=O)CCCCCCCCCCNC(=O)[C@H]([C@@H](C)CC)n3cc(CCCCN=C(N)N)nn3)CC2)nc(N2CCN(C(=O)CCCCCCCCCCNC(=O)[C@H](CO)n3cc(CCCSC)nn3)CC2)n1 12.1%
O=C(Cc1ccc(-c2ccccc2)cc1)NC(c1ccccc1)c1ccccc1 6.83%
Cc1ccc(OCCCC(=O)Nc2ccc3c(c2)OCCO3)cc1 17%
CC1=C(C(=O)OC2CCCCC2)C(c2cccnc2)n2ncnc2N1 (stereo not given) 18.3%
Nc1cccc(CCc2nc3ccccc3[nH]2)c1 -30.8%
Cc1cc(N2CCCC2)ccc1NC(=O)COc1ccc(Cl)cc1 -1.43%
COc1ccc(C2=NN(C(=O)c3cccnc3)C(c3ccccc3)C2)cc1 (stereo not given) 19.9%
CCS(=O)(=O)N1CCC(N2CCN(c3ccccc3)CC2)CC1 1.56%
CC(C)(C)OC(=O)Nc1ccc([C@@H](NC(=O)OC(C)(C)C)C(=O)OC(C)(C)C)cc1 2.33%
COc1ccc2[nH]c3c(c2c1)CCN1C(=O)C(CC(=O)NCc2cccc(C(F)(F)F)c2)C[C@H](C(=O)N2CCOCC2)[C@@]31C (stereo not given in full) 17.2%
COc1ccc(C(C#N)N2N=C(C)CC2(C)C)cc1 (stereo not given) -22.4%
CCCC(=O)Nc1nc2ccc(NC(=O)c3c(F)c(F)c(OC)c(F)c3F)cc2s1 40.2%
O=C(COC(=O)C1(c2ccc(F)cc2)CCCC1)N1CCNC1=O 1.73%
O=c1[nH]c(/C=C/c2cccc(Br)c2)nc2ccccc12 48.2%
COc1ccc(-c2c(C)cc3oc(=O)cc(-c4ccccc4)c3c2C)cc1OC 7.66%
CN(C)c1ccc(C(CNC(=O)c2ccc(F)cc2)c2c[nH]c3ccccc23)cc1 (stereo not given) 3.11%
Cc1cc(C)n(CC(O)COc2ccc(C(C)(C)C)cc2)n1 (stereo not given) 0.107%
Cc1cc(C)c(C#N)c(SCC(=O)N(CC(C)C)C2CCS(=O)(=O)C2)n1 (stereo not given) 18%
O=C(Nc1nc(-c2cccnc2)cs1)c1ccccc1F -52.4%
Cc1ccc(CNC(=O)[C@@H](NC(=O)Cc2ccccc2)C(C)C)cc1 33.2%
C=CCn1c(-c2ccc(Cl)cc2)ccc(C#N)c1=O 1.15%
COc1cccc(NC(=O)COC(=O)c2ccc3ccccc3n2)c1 -8.32%
COc1ccc(CNC(=O)c2cc3c(=O)n4ccccc4nc3n(CC3CCCO3)c2=N)cc1 (stereo not given) 22.4%
COc1ccc(CNC2CCCCC2)cc1 7.1%
O=C(C[C@H]1C[C@H](C(=O)N2CCOCC2)[C@@]2(CCC3CCCC3)c3[nH]c4ccc(Cl)cc4c3CCN2C1=O)NCc1ccco1 49.9%
Cc1cccc(-n2ncc(C#N)c2-n2cccc2)c1 18.1%
O=C(NCCc1ccc(F)cc1)c1ccc(S(=O)(=O)N2CCCCC2)cc1 0.124%
COc1ccc(N2CCN(S(=O)(=O)CCNC(=O)C34CC5CC(CC(C5)C3)C4)CC2)cc1 17.2%
O=C(CSc1ccc(-c2ccc(Br)cc2)nn1)NCC1CCCO1 (stereo not given) -18.5%
COc1ccc(/C=C/c2noc(-c3ccccc3OC(C)=O)n2)cc1 -61.9%
CC(C)C1C2=C(CC(C)(C)CC2=O)ON1c1ccccc1 (stereo not given) 16.1%
S=c1[nH]c(-c2cccs2)cn1-c1ccccc1 -16.2%
COC(=O)c1ccc(C2CC(=O)Nc3cc(OC)c(OC)cc32)cc1 (stereo not given) 7.38%
CC1(C)CC(=O)C=C(c2cccc3c2Oc2ccccc2S3)C1 2.33%
CCN1C(=S)N[C@@H](CCc2ccccc2)[C@H](C(=O)OC)[C@H]1C 6.92%
Cc1cc(C(=O)Cn2cnc3cc([N+](=O)[O-])ccc3c2=O)c(C)n1CC1CCCO1 (stereo not given) -7.26%
OC(CNC1CCCC1)COc1ccc(F)cc1 (stereo not given) 7.59%
COc1ccc(CN2C(=O)CC(Cc3ccc(C)cc3)C2=O)cc1OC (stereo not given) 5.73%
Cc1ccc(S(=O)(=O)N2CC(O)C[C@H]2C(=O)OCC(=O)Nc2ccc(N3CCOCC3)cc2)cc1C (stereo not given in full) 31.1%
CC(Nc1nc(N2CCN(CCO)CC2)nc2ccccc12)c1ccccc1 (stereo not given) -4.68%
CCOC(=O)C(C)N(c1ccccc1Cl)S(C)(=O)=O (stereo not given) 19%
Cn1nccc1C(=O)NC1CCCc2c1cnn2-c1ccccc1F (stereo not given) -1.1%
COc1ccc(C)cc1NC(=O)CSc1nnc2ccc(-c3ccccn3)nn12 15.8%
COc1ccc2[nH]c3c(c2c1)CCN1C(=O)C(CC(=O)NCCc2ccccn2)C[C@H](C(=O)N2CCOCC2)[C@@]31C (stereo not given in full) 1.71%
COc1ccc(CN2[C@@H](CC(=O)O)c3cc(F)ccc3S2(=O)=O)cc1 -1.99%
COc1ccc(OC)c(S(=O)(=O)n2c([N+](=O)[O-])cnc2C)c1 22.7%
O=C(CCc1ccc(S(=O)(=O)N2CCOCC2)cc1)NN=C1CCCCCCC1 21.1%
Cc1cc(C)nc(SCC(=O)N(C)C)n1 -9.55%
CCN(CC(=O)NCc1ccc(Cl)cc1)C(=O)c1c(C)noc1C 3.48%
COc1ccc(C(=O)NN(C)c2nc(-c3ccccc3)cc(C)c2S(C)(=O)=O)cc1 2.68%
Cc1cc(C)nc(N2CCC(C(=O)Nc3ccc4c(c3)OCCO4)CC2)n1 15.6%
COc1ccc(CCNC(=O)c2cnc(Cl)c(Cl)c2)cc1 -0.067%
Cc1ccc(C)c(N2CCN(C(=O)CCCn3c(=O)c4cccn4c4cccnc43)CC2)c1 1.5%
O=C(NCC1CCN(Cc2ccccc2Cl)CC1)Nc1cccc(Cl)c1 24.2%
CC1Cc2ccccc2N1S(=O)(=O)c1cccc(C(=O)NCC(c2ccco2)N2CCCC2)c1 (stereo not given) 6.48%
CC(C(=O)N1CCN(c2ccccc2F)CC1)c1ccc([N+](=O)[O-])cc1 (stereo not given) -3.99%
Cc1occc1-c1nnc(SCC(=O)NC2(C#N)CCCC2)n1C 22.7%
Cc1cc(C)cc(NC(=O)C(c2ccccc2)N2CCN(CC(=O)N3CCCC3)CC2)c1 (stereo not given) 24%
O=C(COC(=O)c1ccccc1)c1ccc2c(c1)OCCO2 35.8%
O=C(N/N=C/c1ccc([N+](=O)[O-])cc1)c1c[nH]c2ccccc12 12%

inhibition, active:
COc1ccc(C(CCN(Cc2ccc(OC)c(OC)c2)C(=O)CCl)c2ccccc2)cc1 (stereo not given) 100%
C[C@@H](NC(=O)OC(C)(C)C)c1nnc(S(=O)(=O)Cc2ccccc2)o1 53.4%
Clc1cccc(Cl)c1OCCOCCNCc1ccccc1 89.2%
O=C(c1ccc(Cl)cc1)N1N=C(c2ccccn2)CC1(O)C(F)(F)F (stereo not given) 53%
NC(N)=Nc1nc(-c2ccccc2)c2cc(Cl)ccc2n1 97.4%
O=C(Nc1ccncc1)c1c(F)cccc1F 52.1%
COc1ccc(Br)cc1C(=O)NC(=S)Nc1cc(-c2nc3ccccc3[nH]2)ccc1C 81.4%
Cc1ccccc1C(=O)N1CCN(c2ccc(NC(=O)c3cccs3)cc2)CC1 53.9%
Fc1ccccc1/C=C1\CCCC2=C1Nc1ncnn1C2c1ccccc1F (stereo not given) 98.8%
COc1cccc(CNC(=O)c2nnn(CC(=O)Nc3cc(Cl)ccc3C)c2N)c1 77.9%
NC(N)=N/N=C/c1ccc(OCc2ccc(Cl)cc2Cl)cc1 97.6%
COc1cc2c(cc1NC(=O)COC(=O)/C=C/c1ccccc1)oc1ccccc12 51.9%
Cc1cc(C)nc(S/C=C/C(=O)c2ccccc2)n1 65.8%
CCn1c(/C=C/Nc2ccccc2)[n+](CC)c2ccc(C(=O)OCC(F)(F)F)cc21 50.7%
NC(=O)c1sc2nc3c(c(-c4ccccc4)c2c1N)CCC3 57.3%
CC1=CC(C)(C)Nc2ccc(OC(=O)CN3C(=O)C4CCCCC4C3=O)cc21 (stereo not given) 54%
Cc1cccc(NC(=O)c2nc(S(=O)(=O)Cc3ccccc3)ncc2Cl)c1 97.5%
